Only some compounds are listed: those with a hit (about 1.4% of all), similar ones and a draw of the others.
AID504770 = growth inhibition of E. coli YBA685, primary screen, V. cholerae RctB inhibitors. E. coli YBA685 rctB-dependent plasmid, OD600 growth, 3 h; active compounds read low. z-score (concentration not given with the values). 130,000 compounds, 0.27% hits; in the data active = z-score below about -2, passing the limit was not always enough
Mtb MbtI inh = MbtI salicylate synthase inhibitors, primary screen, biochemical, fluorescence intensity. P9WFX0. purified MbtI enzyme, fluorescence intensity read-out. inhibition, % (no concentration beside the values). 100,000 compounds, 0.89% hits. AID 493033, 2011; in the data active = inhibition mostly above about 56%, no sharp cut-off; inactive = mostly below about 77%
MenB inh = M. tuberculosis MenB inhibitors, primary screen, biochemical, absorbance. 1,4-dihydroxy-2-naphthoyl-CoA synthase (Mycobacterium tuberculosis (strain ATCC 25618 / …. MenB enzyme assay, absorbance read-out. inhibition, % (test concentration not listed). 100,000 compounds, 0.43% hits; in the data active = inhibition above about 21%, passing the limit was not always enough
Target sequence (P9WNP5 whole entry, looked up): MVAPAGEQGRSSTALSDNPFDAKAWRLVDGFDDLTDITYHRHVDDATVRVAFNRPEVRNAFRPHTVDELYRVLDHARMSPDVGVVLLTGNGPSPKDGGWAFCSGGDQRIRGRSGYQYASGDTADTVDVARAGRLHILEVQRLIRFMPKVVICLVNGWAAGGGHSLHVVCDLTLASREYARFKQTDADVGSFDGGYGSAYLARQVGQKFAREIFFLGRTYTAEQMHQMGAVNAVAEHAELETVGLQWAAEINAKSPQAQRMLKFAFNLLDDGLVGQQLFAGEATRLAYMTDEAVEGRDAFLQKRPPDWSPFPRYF
Polio RdRp inh = poliovirus RdRp elongation inhibitors, primary screen, biochemical, fluorescence polarization, total intensity | poliovirus polymerase elongation; active compounds read low | % elongation, % (compound at 16.7 µg/mL) | 150,000 compounds, 0.66% hits | AID 588519, 2011; in the data active = % elongation below about 90%
An asterisk follows results filed as active; nt = no result given; ! = a repeat was not active.

SMILES	AID504770	Mtb MbtI inh	MenB inh	Polio RdRp inh
CNC(=O)c1ccc(CN2CCc3ccccc3C2)cc1	-0.35	0	27*	102
CC(C)=NNc1nc(Cl)c(C#N)c(Cl)c1Cl	-0.6	61*	-3	101
C=CCN1C(=O)/C(=C\c2ccc(OC(=O)c3ccco3)c(OC)c2)SC1=S	-0.6	-9	-37	105
CC(=O)OC(OC(C)=O)C12C=CC(O1)C1C(=O)N(c3ccccc3-c3ccccc3)C(=O)C12 (stereo unspecified)	-0.1	90*	-10	98
COC(=O)c1ccc(CSc2nnc(SCC(=O)c3ccc(C)cc3C)s2)o1	-0.85	-8	-81	103
COC(=O)C1=C(Nc2ccccc2NC(=O)c2ccccc2C(=O)O)CSC1	-0.95	19	-7	105
CCC(C)N1CCN(Cc2cc(OC)c(OC)cc2OC)CC1 (stereo unspecified)	1.6	4	37*	102
COc1ccc(CNC(=O)CSC(C)(C)C)cc1OC	-4.6*	-10	-13	100
O=C1Nc2ccc(F)cc2C1(O)Cc1ccncc1 (stereo unspecified)	-1	nt	nt	nt
Cc1ccc(C)n1-c1ccc(C(=O)NCC(=O)O)cc1	-0.6	8	-13	69*
O=C1C=CC(=O)N1c1ccc(S(=O)(=O)Nc2ccc(C(F)(F)F)cc2)cc1	0.7	98*	-1	105
Cc1[nH]c(=S)n(C2CCCCC2)c1C	-0.35	35	-16	101
O=C1NNC(=S)C1C1CC1 (stereo unspecified)	-0.15	83*	17	99
N#Cc1c(-c2ccccc2)no[n+]1[O-]	nt	0	11	93*
O=C(CC(NC(c1ccccc1)c1ccccc1)C(=O)O)c1ccc(Cl)cc1 (stereo unspecified)	-1.1	nt	72*	98
CCOC(=O)C1=CN(O)/C(=C\N=O)C=C1	-0.7	3	15	102
O=C(COc1ccccc1O)Nc1ccccc1	-0.25	nt	3	107
O=C(O)CCSc1n[nH]c(=S)s1	0.3	64	-18	97
Cc1n[nH]c(=S)n1/N=C\c1ccco1	-0.65	36	8	90*
COc1cc(NS(=O)(=O)c2cccc(Cl)c2Cl)cc(OC)c1	0.25	-17	-17	108
O=C1c2ccccc2C(=O)c2c1oc1c3c(ccc21)OCN(CC1CCCO1)C3 (stereo unspecified)	0.3	1	-27	88*
c1ccc(OCc2nnc3n2N=C(c2ccccc2)CS3)cc1	-0.3	84*	-41	93
O=C(Cn1cccc1)N1CCN(Cc2ccccc2)CC1	0.15	nt	nt	nt
CC1(C)C(C(=O)O)N2C(=O)CC2S1(=O)=O (stereo unspecified)	-2.4*	-5	-20	105
COc1cc(/C=N/NC(N)=O)cc2sc(=O)oc12	-0.2	81*	-14	99
SMILES	AID504770	Mtb MbtI inh	MenB inh	Polio RdRp inh
O=S(=O)(Nc1ccccc1N1CCCCC1)c1cccc2nonc12	-0.35	-2	1	111
C/C(=C\C(=O)c1cccnc1)Nc1ccccc1O	0.25	27	60*	102
CC(Sc1cccc[n+]1[O-])C(=O)NCC1CCCCC1 (stereo unspecified)	1.4	81*	5	100
CCOC(=O)C1CCN(C(c2cccnc2)c2c(C)[nH]c3ccccc23)CC1 (stereo unspecified)	-0.4	58	0	98
CNc1nnc(Sc2nnc(NC)s2)s1	-1	90*	-16	91
CN1CCC(N(Cc2ccc3c(c2)OCO3)C(=O)c2cn(Cc3ccccc3)c3ccsc23)CC1	1.2	0	24*	104
C=C1N(c2ccccc2)C(=O)OC1(C)CC (stereo unspecified)	-0.75	nt	-13	103
O=c1c2c([nH]c3ccccc13)CCCCC2	-0.55	20	35*	100
c1ccc(OCCSC2=NCCN2)cc1	-1.4	89*	-37	101
CNC(=O)C1c2ccccc2Oc2ccccc21	0.85	-3	-11	103
Nc1nnnn1/N=C\c1ccc(O)cc1	-0.8	-2	-6	98
CCOC(=O)CSc1nc(-c2ccccc2)ns1	-0.05	52*	-2	93
CCN(CC)CCNCc1ccc(-c2ccccc2)o1	-0.2	11	33*	102
O=C1CC(c2n[nH]c(=S)o2)CN1c1ccc(Cl)cc1 (stereo unspecified)	-0.25	82*	17	99
CC1=C/C(=N/OC(=O)c2ccccc2)C=CC1=O	-1	0	-47	102
O=c1cnc(-c2ccccc2)c(-c2ccccc2)[nH]1	1.6	3	nt	nt
COc1ccccc1NC(=O)C1CCN(c2nn3cc(-c4ccc(C)cc4)nc3s2)CC1	-0.65	-10	-18	104
CCn1c(=O)c2cc(C(=O)N(Cc3ccccc3)C(C)C)sc2c2ccccc21	-0.05	38	-10	100
Cc1nnc(NCc2ccco2)s1	0.25	6	-7	99
COC(=O)Cn1c(=O)cc(N)n(Cc2ccccc2)c1=O	-0.6	-7	-4	101
C=CC1=C(C(=O)O)N2C(=O)[C@@H](NC(=O)/C(=N\O)c3csc(N)n3)[C@H]2SC1 (stereo in doubt)	-5.1*	-4	0	100
N#CCN(CC#N)C(=O)Cc1cccs1	1.6	-3	4	102
O=C1NC(=O)C(=Cc2ccc(Sc3ccc(Cl)cc3)o2)C(=O)N1	0.5	92*	-26	104
Cc1nc2c3ccccc3nc(NNC(=O)CCC(=O)N3CCN(c4cccc(Cl)c4)CC3)n2n1	nt	nt	nt	135
CCC(c1ccccc1)c1nn2c(-c3cccnc3)nnc2s1 (stereo unspecified)	-0.75	74	-67	100
SMILES	AID504770	Mtb MbtI inh	MenB inh	Polio RdRp inh
CCc1ccc(N2C(=O)CC(Sc3ccccc3N)C2=O)cc1 (stereo unspecified)	1.4	-1	-4	98
CN(C)Cc1ccccc1CN	-3.7*	-3	-17	107
CCCCC(CC)CN=C(N)NC(N)=NCCCCCCN=C(N)NC(N)=NCC(CC)CCCC (stereo unspecified)	-5.1*	55*!	-4	98
CCc1oc(C(=O)O)cc1CN	0.8	-4	-17	104
O=C(CSc1ccccc1Cl)c1ccco1	0.15	16	nt	102
CC[n+]1c(-c2ccccc2)c2cc(N)ccc2c2ccc(N)cc21	-0.05	4	12	75*
CC(C)n1c(SCC(=O)Nc2ccccc2)nc2ccccc2c1=O	0.75	-5	-8	97
COc1ccc(N2CCN(Cc3cc(C(C)C)c(C)cc3O)CC2)cc1	0.4	10	-20	102
CC(C)C(=O)NCCc1c[nH]c2ccccc12	-0.5	-24	-9	101
Fc1ccc(NC(=S)N2CCCCC2)cc1	-0.1	-2	-7	100
COc1ccc(OCC(=O)Sc2ccc(Cl)cc2)cc1	-0.2	nt	-20	81*
